PubChem BioAssay (NCI)
This is part of a sample that, as a whole, favours compounds with a hit. Of some 79,000 tested, about 15% had one in any assay. Active and inactive are the calls of the source. No stated cut-off is given here; in the data, active means growth inhibition above about 70%; inactive means the rest.

Legend:
[1] = NCI Yeast Anticancer Drug Screen. Data for the rad52 strain (AID 147);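 further: 0% = growth of vehicle-treated control cultures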; details: S. cerevisiae rad52 mutant growth inhibition, stronger effect = higher value
Outline: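 DNA repair-defective yeast; compound exposure; growth scored against vehicle controls.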

[2] = NCI Yeast Anticancer Drug Screen. Data for the wt1 strain (AID 149);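 further: 0% = growth of vehicle-treated wt1 cultures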; details: S. cerevisiae wt1 strain (SPY 50644) growth inhibition, stronger effect = higher value
Outline: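 Growth inhibition read against vehicle controls after compound exposure of the wt1 yeast strain.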

[3] = NCI Yeast Anticancer Drug Screen. Data for the rad50EPP+ strain (AID 151);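 further: 0% = growth of vehicle-treated control cultures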; details: S. cerevisiae rad50 mutant strain, stronger effect = higher value
Outline: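 rad50EPP+ yeast treated with test compounds. Readout: growth vs vehicle control.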

[4] = NCI Yeast Anticancer Drug Screen. Data for the mgt1 strain (AID 153); details: S. cerevisiae mgt1 mutant growth inhibition, stronger effect = higher value
Outline: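 Growth inhibition relative to vehicle controls was scored for the mgt1 yeast strain after compound exposure.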

[5] = NCI Yeast Anticancer Drug Screen. Data for the rad50 strain (AID 155);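 further: 0% = growth of vehicle-only cultures of the same strain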; details: S. cerevisiae rad50 strain growth inhibition, stronger effect = higher value
Outline: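 Readout: growth inhibition relative to vehicle-treated cultures. Compound exposure was carried out in a genetically defined yeast strain deficient in DNA damage repair.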

[6] = NCI Yeast Anticancer Drug Screen. Data for the mec2-1 strain (AID 157); details: S. cerevisiae mec2-1 strain, stronger effect = higher value
Outline: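 Growth inhibition is read against vehicle-treated controls after compound exposure of the mec2-1 yeast strain, which is defective in DNA damage repair or cell cycle control.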

[7] = NCI Yeast Anticancer Drug Screen. Data for the rad14 strain (AID 159);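 further: 0% = growth of vehicle-treated control cultures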; details: S. cerevisiae rad14 strain growth inhibition, stronger effect = higher value
Outline: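 Growth inhibition vs vehicle controls; genetically altered yeast strain (DNA damage repair defect) treated with test compounds.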

[8] = NCI Yeast Anticancer Drug Screen. Data for the sgs1 mgt1 strain (AID 161);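 further: 0% = growth of cultures given vehicle only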; details: S. cerevisiae sgs1 mgt1 strain, stronger effect = higher value
Outline: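 Percent growth inhibition was derived by comparing compound-exposed mutant yeast with vehicle-exposed cultures. The strain carries alterations in DNA damage repair.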

[9] = NCI Yeast Anticancer Drug Screen. Data for the CLN2oe strain (AID 163);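 further: 0% = growth of vehicle-only control cultures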; details: S. cerevisiae CLN2oe strain, stronger effect = higher value
Outline: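 Compound-treated yeast; growth vs vehicle ctrl = % inhibition. Genetically altered strain (cell-cycle control).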

[10] = NCI Yeast Anticancer Drug Screen. Data for the cln2 rad14 strain (AID 165);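 further: 0% = growth equal to vehicle treated cultures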; details: S. cerevisiae cln2 rad14 strain, stronger effect = higher value
Outline: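 Growth inhibition, relative to vehicle-treated controls, is the read-out. The test organism is a yeast strain with defined genetic alterations, cln2 rad14.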

[11] = NCI Yeast Anticancer Drug Screen. Data for the bub3 strain (AID 167); details: S. cerevisiae bub3 mutant strain, stronger effect = higher value
Outline: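 Readout: yeast growth inhibition, expressed relative to vehicle-only wells. The test organism is a mutant strain from a panel with lesions in DNA repair or checkpoint genes.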

[12] = NCI Yeast Anticancer Drug Screen. Data for the wt2 strain (AID 169);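 further: 0% = growth of vehicle-treated yeast cultures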; details: S. cerevisiae wt2 strain growth inhibition, stronger effect = higher value
Outline: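 Compound exposure of yeast; growth compared with vehicle controls; inhibition reported.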

[13] = NCI Yeast Anticancer Drug Screen. Data for the mlh1 strain (AID 171);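 further: 0% = growth of vehicle-treated control cultures of the same strain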; details: S. cerevisiae mlh1 strain growth inhibition, stronger effect = higher value
Outline: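 Compounds are applied to a genetically altered yeast strain, and its growth is compared with that of vehicle-treated cultures to give percent inhibition.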

[14] = NCI Yeast Anticancer Drug Screen. Data for the sgs1 strain (AID 173);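 further: 0% = growth of vehicle-only control cultures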; details: S. cerevisiae sgs1 mutant, stronger effect = higher value
Outline: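 Compounds applied to genetically altered yeast; growth compared with vehicle-treated cultures to give % inhibition.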

[15] = NCI Yeast Anticancer Drug Screen. Data for the mlh1 rad18 strain (AID 175); details: S. cerevisiae mlh1 rad18 strain growth inhibition, stronger effect = higher value
Outline: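 Cells of a genetically altered yeast strain, deficient in DNA damage repair, were treated with compound. Their growth was then compared with that of vehicle-treated cultures to give inhibition.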

[16] = NCI Yeast Anticancer Drug Screen. Data for the rad18 strain (AID 177); details: S. cerevisiae rad18 mutant growth inhibition, stronger effect = higher value
Outline: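 Compounds are applied to a repair-deficient yeast strain, and growth is compared with that of vehicle-treated cultures to give percent inhibition.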

[17] = at 5.0 µM (retest, dose inferred, filed as 0.5)
[18] = at 50.0 µM (retest, dose inferred, filed as 5.0)

Measured: growth inhibition

COC(=O)C1=C(C(=O)OC)C2(C)C=CC1O2 (stereo not drawn)
active: [1]; at 33.0 µM 70% | [1]; at 100.0 µM 91% | [2]; at 100.0 µM 93% | [4]; at 100.0 µM 86% | [5]; at 33.0 µM 72% | [5]; at 50.0 µM 81.2% | [5]; at 100.0 µM 91% | [6]; at 50.0 µM 86.8% | [6]; at 100.0 µM 87% | [7]; at 100.0 µM 87% | [8]; at 50.0 µM 82.2% | [11]; at 33.0 µM 75% | [11]; [18] 74% | [11]; at 50.0 µM 89.6% | [11]; at 100.0 µM 94% | [12]; at 33.0 µM 91% | [12]; at 100.0 µM 97% | [13]; at 100.0 µM 90% | [14]; at 33.0 µM 84% | [14]; at 100.0 µM 95% | [15]; at 50.0 µM 86.2% | [16]; at 100.0 µM 89%
inactive: [1]; at 1.2 µM -1% | [1]; at 3.7 µM -4% | [1]; at 11.0 µM 21% | [2]; at 1.2 µM 0% | [2]; at 3.7 µM 7% | [2]; at 11.0 µM 30% | [2]; at 33.0 µM 62% | [3]; at 1.2 µM -11% | [3]; at 3.7 µM -34% | [3]; at 11.0 µM -12% | [3]; at 33.0 µM 20% | [3]; at 100.0 µM 19% | [4]; at 1.2 µM -4% | [4]; at 3.7 µM -9% | [4]; at 11.0 µM -3% | [4]; at 33.0 µM 32% | [5]; at 1.2 µM -15% | [5]; at 3.7 µM -13% | [5]; [17] -135% | [5]; at 11.0 µM 7% | [5]; [18] 53% | [6]; at 1.2 µM -2% | [6]; at 3.7 µM -1% | [6]; [17] -43% | [6]; at 11.0 µM 1% | [6]; at 33.0 µM 26% | [6]; [18] 43% | [7]; at 1.2 µM 1% | [7]; at 3.7 µM 15% | [7]; at 11.0 µM 17% | [7]; at 33.0 µM 33% | [8]; [17] -55% | [8]; [18] 63% | [9]; at 1.2 µM -7% | [9]; at 3.7 µM -5% | [9]; at 11.0 µM -4% | [9]; at 33.0 µM 15% | [9]; at 100.0 µM 42% | [10]; [17] -46% | [10]; [18] -7% | [10]; at 50.0 µM 19.1% | [11]; at 1.2 µM -9% | [11]; at 3.7 µM -3% | [11]; [17] -62% | [11]; at 11.0 µM 10% | [12]; at 1.2 µM -4% | [12]; at 3.7 µM -3% | [12]; at 11.0 µM 52% | [13]; at 1.2 µM -14% | [13]; at 3.7 µM -10% | [13]; at 11.0 µM -7% | [13]; at 33.0 µM 52% | [14]; at 1.2 µM -4% | [14]; at 3.7 µM -4% | [14]; at 11.0 µM 33% | [15]; [17] -114% | [15]; [18] 48% | [16]; at 1.2 µM -10% | [16]; at 3.7 µM -6% | [16]; at 11.0 µM 10% | [16]; at 33.0 µM 62%
